Data: article PMC7819943, “Rice protein-binding microarrays: a tool to detect cis-acting elements near promoter regions in rice”
The full ranking holds about 68,000 sequences; the median of “fluorescence intensity (a.u.)” is about 9,100, and the highest 2% start at about 16,000. Shown is part of a subset that was picked to be rich in the highest values.

target: OsWRKY34 (Oryza sativa, UniProt Q0JBA9 1-250); experiment: protein-binding microarray (RPBM); PBS, 2% BSA, 51.3 ng/ul salmon testes DNA, 50 uM zinc acetate, 200 nM TF, 25 C, 1 h; high values mean tight binding; conditions: protein: recombinant; tags: N-terminal polyhistidine and DsRed monomer fusion (pET32a); label: CyDye5-dUTP incorporated in the synthesized complementary strand; 3' TTTTT single-stranded linker to array surface; dsDNA, one strand shown
How it was run: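 A custom Agilent array was converted to double-stranded form by primer extension with Cy5-dUTP and blocked with 2% BSA. Protein at 200 nM in PBS with 2% BSA, salmon testes DNA and 50 µM zinc acetate was applied for 1 h at 25 °C, followed by washing. The proteins were polyhistidine–DsRed N-terminal fusions of transcription factors, expressed in E. coli BL21-CodonPlus and Ni–NTA-purified. The binding signal is per-feature fluorescence intensity (arbitrary units) from an Axon 4000B scanner.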

Sequence of OsWRKY34 (Q0JBA9 entry or part of it): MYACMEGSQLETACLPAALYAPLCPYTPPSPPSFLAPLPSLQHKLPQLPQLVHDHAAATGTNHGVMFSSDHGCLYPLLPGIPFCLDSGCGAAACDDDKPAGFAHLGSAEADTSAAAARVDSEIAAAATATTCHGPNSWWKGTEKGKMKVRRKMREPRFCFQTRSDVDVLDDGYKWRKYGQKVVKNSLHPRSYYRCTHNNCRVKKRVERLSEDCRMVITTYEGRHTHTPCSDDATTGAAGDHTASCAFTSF

Row | Sequence | binding signal
1 | ACGCCCGCTTGATCCGCCTGCTGCGCGCGCGCGAGTTTTTCGGAGTCACCTAGTGCAG | 9160 fluorescence intensity (a.u.)
2 | CTTCTCTTACCTCGGTGGGTGCTTAATGTGCTGGTTTGAACGGAGTCACCTAGTGCAG | 8740 fluorescence intensity (a.u.)
3 | ATACCCGATCTCATTATTATGAACCAGTTATGTAATAACACGGAGTCACCTAGTGCAG | 8020 fluorescence intensity (a.u.)
4 | GGTTTGGTTGGGGTTTAGGTCTCGGGGCGGCGCGGAGGCGCGGAGTCACCTAGTGCAG | 17700 fluorescence intensity (a.u.)
5 | CTTTTCTCCTTCGGCTATAGTGTCACTGTCCTCGCCTTCTCGGAGTCACCTAGTGCAG | 15700 fluorescence intensity (a.u.)
6 | GTGGTGGTGGTGGTGGTGGTGGTGGTGGTGCACGGCCATGCGGAGTCACCTAGTGCAG | 16400 fluorescence intensity (a.u.)
7 | CCTCGTACGTGTTGGTGTTGCCAAGCCCAAGCCAGTAGTACGGAGTCACCTAGTGCAG | 8990 fluorescence intensity (a.u.)
8 | CATCGTTGACCAAGAATAAGAACAGCGAATTTGCATAATGCGGAGTCACCTAGTGCAG | 14700 fluorescence intensity (a.u.)
9 | TGGGTGGGTTGGGTGGGTGGGTGGGTGCGCGGCGGGTATGCGGAGTCACCTAGTGCAG | 32800 fluorescence intensity (a.u.)
10 | TCTGCTTCACTGTATTTTTGTCCAACAATTCCATGACATGCGGAGTCACCTAGTGCAG | 8550 fluorescence intensity (a.u.)
11 | ACTGTTCATTGTTGATGGCCTTTTCCAAAAACTAGAAAAGCGGAGTCACCTAGTGCAG | 8460 fluorescence intensity (a.u.)
12 | AAAATTTTATTTTTCATGTGTGGCTTATTGTCCTTTTTTGCGGAGTCACCTAGTGCAG | 9470 fluorescence intensity (a.u.)
13 | ATCTTATTAATTAATTCTTTGTGTTTCATATTATTCTAATCGGAGTCACCTAGTGCAG | 10300 fluorescence intensity (a.u.)
14 | TACTTACTCCCTCCGTATTTTAATGTATGACGCCGTTGACCGGAGTCACCTAGTGCAG | 14200 fluorescence intensity (a.u.)
15 | GCCGTATCTTCTGCGTTGACCAGATCCTTCACTGTCACGCCGGAGTCACCTAGTGCAG | 19200 fluorescence intensity (a.u.)
16 | GCCTCTTTTTTGTCGCTCTCACTGTCTCACACCTACACGTCGGAGTCACCTAGTGCAG | 16400 fluorescence intensity (a.u.)
17 | GCAGCGACGACATCTGACGGCCTCACCTACCTTTCGGTCTCGGAGTCACCTAGTGCAG | 8460 fluorescence intensity (a.u.)
18 | TGGGAGCTTTGCTTGGGGTGTGTGTGTGTTTGGGTGGTGCCGGAGTCACCTAGTGCAG | 10900 fluorescence intensity (a.u.)
19 | TTCTTAACATGTTCGCATATGAAAATAGACTTATTTTTTACGGAGTCACCTAGTGCAG | 8130 fluorescence intensity (a.u.)
20 | ACAACGCATTTCCATTTCTACTCTGCCCCTGGTAAATTACCGGAGTCACCTAGTGCAG | 12400 fluorescence intensity (a.u.)
21 | AGTTGTGGAGCTGTCTAAACCCATCTCTACTTCTCTACTTCGGAGTCACCTAGTGCAG | 8200 fluorescence intensity (a.u.)

Row | Sequence | binding signal
22 | TATTAGTGTTTTATTTTCACCGGTTAATATTTTTGTTCTTCGGAGTCACCTAGTGCAG | 8880 fluorescence intensity (a.u.)
23 | CGTCTCCGCCGCTGCTTGAATCTGCCGCCACCATCACCGCCGGAGTCACCTAGTGCAG | 8910 fluorescence intensity (a.u.)
24 | GAACTTATTTTACTGCAATTGTTTGCATCACTTATTCTAACGGAGTCACCTAGTGCAG | 9570 fluorescence intensity (a.u.)
25 | GACGCCGTTAACTTTTTCTCACATGTTTAACCATTCGTCTCGGAGTCACCTAGTGCAG | 12700 fluorescence intensity (a.u.)
26 | TCGGTTGGTTGGGAATTTCCATGACTATTTTCACCTATAACGGAGTCACCTAGTGCAG | 8650 fluorescence intensity (a.u.)
27 | GGTGCGGCGGTGGGCGGCATGGAGATGGGGAGAGGAGGCGCGGAGTCACCTAGTGCAG | 10600 fluorescence intensity (a.u.)
28 | GCACAAGGCAGATGGAGGTTGTACAGCTATTATTATTTCACGGAGTCACCTAGTGCAG | 8380 fluorescence intensity (a.u.)
29 | TCCCACTCAGCTGTCCGTCCGCCAATCACTGTACTTCTATCGGAGTCACCTAGTGCAG | 22000 fluorescence intensity (a.u.)
30 | TCGCTTTTTACTTTTTATTTTTTTACACATCCGACTCAAACGGAGTCACCTAGTGCAG | 8260 fluorescence intensity (a.u.)
31 | GTGTGTGTTTTTGCAAAAGTTTTCTATAGAAAAGTTACATCGGAGTCACCTAGTGCAG | 8210 fluorescence intensity (a.u.)
32 | TCACGGCTCATTTTTGAAATAAGTTTTTAGCACAGTTTATCGGAGTCACCTAGTGCAG | 8740 fluorescence intensity (a.u.)
33 | ATCTGTTATGTTTGCCCTGTCATTGGTTCTGCTAATCAATCGGAGTCACCTAGTGCAG | 9160 fluorescence intensity (a.u.)
34 | CCGCTCGTCTTCCACTGCAGCCCAGCTCCCGTTCTTTCAACGGAGTCACCTAGTGCAG | 16500 fluorescence intensity (a.u.)
35 | CTCAGCTTCCGTTATTACCTCTGCGCACAAGTTACCGGGCCGGAGTCACCTAGTGCAG | 8720 fluorescence intensity (a.u.)
36 | TCCGTTTTTGTGGTTTTCGATGGATTCCGTCGTCGCCGACCGGAGTCACCTAGTGCAG | 9660 fluorescence intensity (a.u.)
37 | ACTTCCAAGTCTTCGACCGCGACACTCCTTACCCGCACGCCGGAGTCACCTAGTGCAG | 8570 fluorescence intensity (a.u.)
38 | AGGAAAACACTTAGATGGGCCGGATTACTTATCGAAATTTCGGAGTCACCTAGTGCAG | 8360 fluorescence intensity (a.u.)
39 | TGCTGTGGTGTGGTGTGGTGTGAATTTTGTTGATTGGTCGCGGAGTCACCTAGTGCAG | 8750 fluorescence intensity (a.u.)
40 | TCCGCCCTCTGACCGCGGCGCCAAAGCTCCTCCGCGCGCGCGGAGTCACCTAGTGCAG | 8030 fluorescence intensity (a.u.)
41 | GCCAATTTTTTCTCCTCACATCTATTTTACCCTATTATTCCGGAGTCACCTAGTGCAG | 8390 fluorescence intensity (a.u.)
42 | CACTTCTATTGGTTCTTTGTCTGGGAGTAGCAGCATAAGTCGGAGTCACCTAGTGCAG | 8540 fluorescence intensity (a.u.)
